Screening data deposited in PubChem by National Center for Advancing Translational Sciences (NCATS).
An excerpt weighted towards active compounds, which were near 7.3% of everything screened.
Tau fibril ThT – qHTS for Inhibitors of Tau Fibril Formation, Thioflavin T Binding; Potency, µM (titrated, usually from 57.4 µM), for inactives: top-dose activity, negative = inhibition, usual class: inhibitors; hit rate 2.1% among 270,000; AID 1460, 2008; recombinant tau K18 P301L, heparin-induced fibrillization, ThT fluorescence; Microtubule-associated protein tau (Homo sapiens), P10636; note: nearly all actives have a fitted effect of over 55% in size
Target sequence (P10636 561-689 P618L limits assumed): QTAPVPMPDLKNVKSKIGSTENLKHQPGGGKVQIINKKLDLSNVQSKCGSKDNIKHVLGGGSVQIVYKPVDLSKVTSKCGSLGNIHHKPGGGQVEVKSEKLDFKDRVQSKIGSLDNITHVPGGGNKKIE
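Using a mix of unlabeled (15 uM) and Alexa 594-labeled (0.24 uM) tau K18 P301L, heparin-triggered fibrillization over 6 hr at 37 C was scored by ThT fluorescence.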
Gal4-VP16 FLuc – VP16 counterscreen qHTS for inhibitors of ROR gamma transcriptional activity. Drosophila S2 Gal4-VP16 UAS-luciferase, luminescence, 20 h. Potency, µM (series often up to 53.6 µM), without a hit: at the highest dose activity, negative = inhibition, actives largely listed as inhibitors. hit rate 3.5% among 310,000. AID 2546, 2010;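 note: Gal4-VP16 expression switched on by copper sulfate through the metallothionein promoter; nearly all actives have a fitted effect of over 50% in size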
Tau fluor cs – Counterscreen qHTS for Inhibitors of Tau Fibril Formation, Fluorescence Polarization. hit rate 0.93% among 280,000. Potency, µM (top dose mostly 57.7 µM), for the others: at the top dose activity change, negative = decrease. tau K18 P301L (four-repeat tau fragment) Alexa594 fluorescence, heparin fibrillization. AID 1463, 2008; note: nearly all actives have a fitted effect of over 55% in size
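Human K18 P301L tau (15 uM unlabeled plus 0.24 uM Alexa 594-labeled, final) in 100 mM sodium acetate pH 7 was mixed with compound and 20 uM heparin and incubated 6 hr at 37 C.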
RORgamma inh – qHTS for inhibitors of ROR gamma transcriptional activity. Nuclear receptor ROR-gamma (Mus musculus), P51450. Drosophila S2 Gal4-RORgamma UAS-luciferase reporter, 20 h. Potency, µM (doses to about 53.6 µM), for the others: top-dose activity change, negative = inhibition, usual class: inhibitors. hit rate 5.4% among 310,000. AID 2551, 2010; note: nearly all actives have a fitted effect of over 60% in size
Target sequence (P51450 whole entry, looked up, the tested form may be a part): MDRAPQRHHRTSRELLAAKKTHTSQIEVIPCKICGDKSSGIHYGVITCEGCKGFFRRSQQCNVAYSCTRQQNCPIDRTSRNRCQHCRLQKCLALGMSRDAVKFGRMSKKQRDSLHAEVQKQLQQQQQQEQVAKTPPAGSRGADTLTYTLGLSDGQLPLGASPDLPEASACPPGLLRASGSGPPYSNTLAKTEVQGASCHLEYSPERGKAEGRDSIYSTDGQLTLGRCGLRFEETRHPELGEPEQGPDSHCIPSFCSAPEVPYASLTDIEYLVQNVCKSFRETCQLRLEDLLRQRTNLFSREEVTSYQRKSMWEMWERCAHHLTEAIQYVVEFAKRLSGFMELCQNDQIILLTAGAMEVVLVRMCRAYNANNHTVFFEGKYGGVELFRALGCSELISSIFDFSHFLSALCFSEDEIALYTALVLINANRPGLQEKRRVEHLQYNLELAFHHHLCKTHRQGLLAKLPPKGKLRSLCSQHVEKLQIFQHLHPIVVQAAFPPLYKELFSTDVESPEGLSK
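Using a luciferase readout, inhibitors were identified by reduced reporter activity in Drosophila cells coexpressing a copper-inducible Gal4–ROR gamma fusion and UAS-driven Photinus luciferase, incubated 20 hr after 700 uM copper sulfate.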
Tau fibril FP – qHTS for Inhibitors of Tau Fibril Formation, Fluorescence Polarization | Potency, µM (top dose mostly 57.7 µM), without a hit: top-dose activity, negative = inhibition, most hits filed as inhibitors | hit rate 0.39% among 280,000 | K18 P301L tau heparin fibrillization, Alexa594 FP, 6 h; note: nearly all actives have a fitted effect of over 55% in size
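Recombinant K18 P301L […], labeled with Alexa 594 at 0.24 uM over 15 uM unlabeled; heparin inducer 20 uM final; 37 C, 6 hr; FP endpoint.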
An asterisk follows results filed as active; ? = inconclusive; nt = no result given; ! = not active in a repeat; [ ] = remark or other dose. Calls come from the whole dose curve; as a rule, active = well fitted curve in the direction sought with a large enough effect; inconclusive = small, poorly fitted or top-dose-only effect, or another doubt; inactive = no such curve, though single readings can be large; an effect the other way counts as inactive or inconclusive. % is set by controls: 0 for no effect and ±100 for the full control effect; potency is the fitted concentration of half-maximal effect.

SMILES	Tau fibril ThT	Gal4-VP16 FLuc	Tau fluor cs	RORgamma inh	Tau fibril FP
Cc1cccc(Nc2nc(-c3ccccn3)cs2)n1	?	2.51µM*	?	1.58µM*	4.7%
Cc1ccccc1CNC(=O)C(=O)NCC(c1ccco1)S(=O)(=O)c1ccc(F)cc1 (centres undefined)	-12.6%	nt	-7.1%	nt	1.0%
CCc1sc(C(=O)Nc2ncccc2O)cc1C	nt	-10.1%	nt	10.9%	nt
COCCCNC(=O)CSc1nc2cc3c(cc2c(=O)n1CCCCCC(=O)NCCc1ccc(OC)c(OC)c1)OCO3	-3.9%	nt	-2.7%	nt	-3.7%
O=C1c2cccc3cccc(c23)C(=O)N1CCN1CCN(C(=S)Nc2ccc(Cl)cc2)CC1	-6.0%	-7.1%	-15.2%	2.82µM*	-3.2%
CC(=O)c1sc2nc(-c3cccs3)ccc2c1N	15.8µM*	11.1%	?	23.9%	-16.2%
CS(=O)(=O)Nc1ccccc1C(=O)NCCSc1ccccc1	nt	-13.1%	nt	29.4%	nt
CCC(=O)N1CCc2cc(S(=O)(=O)N3CCN(c4ccccc4F)CC3)ccc21	-1.6%	nt	-10.2%	nt	-3.8%
NNc1nc2ccc(F)cc2s1	25.1µM*	?	17.8µM*[quencher]	?	?
O=C(CC12CC3CC(CC(C3)C1)C2)NC(=S)Nc1ccc(CN2CCOCC2)cc1	-8.7%	10µM*	-14.9%	1.58µM*	3.0%
O=C(NC(=S)Nc1ccc(CN2CCOCC2)cc1)c1ccco1	-4.0%	-11.8%	-3.6%	0.2%	-10.3%
O=C(Nc1ccc(OC(F)(F)F)cc1)Nc1cccnc1	6.0%	20.9%	-21.2%	0.2%	-13.2%
Cn1c(=O)c2c(nc3n(-c4ccc(O)cc4)c(-c4ccc(Br)cc4)cn23)n(C)c1=O	-1.4%	nt	-2.7%	nt	3.6%
COC(=O)[C@H](COC(C)(C)C)NC(=O)O[C@@H]1C(=O)c2ccc(OC)cc2O[C@H]1c1ccc2c(c1)OCO2	-3.6%	-9.0%	-7.0%	-15.9%	-2.0%
COc1ccc(OC)c(C(=O)/C=C/c2ccccc2C(F)(F)F)c1	?	?	-13.4%	12.6µM*	-14.6%
Cc1ccccc1C(=O)NC(C(=O)Nc1nc2c(s1)CCCC2)C(C)C (centres undefined)	5.1%	20µM*	8.7%	?	11.4%
COc1ccccc1NC(=S)N=Nc1c(O)[nH]c2ccc(Br)cc12	?	5.62µM*	?	2µM*	-1.7%
CC(C)Oc1ccc(/C=N/NC(N)=S)cc1	-4.1%	2.82µM*	-2.7%	5.01µM*	1.2%
COc1ccc(NC(=O)COC(C)=O)cc1Cl	-5.3%	-0.2%	-17.5%	11.6%	-8.5%
CC1CC=C(c2ccccc2)C(=S)N1 (centres undefined)	-6.9%	3.16µM*	-0.9%	1µM*	1.8%
O=C(CC1Sc2ccc(C(F)(F)F)cc2NC1=O)Nc1ccc(Cl)c(C(F)(F)F)c1 (centres undefined)	-4.9%	nt	?	nt	11.2µM*
CCOC(=O)c1sc2nc(C)[nH]c(=S)c2c1C	?	0.794µM*	-5.9%	0.562µM*	-0.1%
Cc1ccc(/C=C(\NC(=O)c2ccc(C)cc2)C(=O)NCCCn2ccnc2)cc1	5.0%	6.2%	4.2%	12.4%	7.8%
C/C(=N\Nc1ccc([N+](=O)[O-])cc1)c1ccco1	5.01µM*	?	?	44.0%	9.0%
CCOc1ccccc1CNc1ncnc2ccc(-c3c(C)noc3C)cc12	nt	?	nt	39.8µM*	nt
SMILES	Tau fibril ThT	Gal4-VP16 FLuc	Tau fluor cs	RORgamma inh	Tau fibril FP
CCn1ncc(Br)c1C(=O)Nc1ccc(C(C)C)cc1	nt	4.9%	nt	27.1%	nt
COc1nc(N/N=C/c2ccc(-c3ccccc3[N+](=O)[O-])o2)nc(N2CCOCC2)n1	10.4%	-20.4%	10.1%	12.5%	3.6%
CCOC(=O)c1c(NC(C)=O)sc2c(OCC(O)CNC(C)(C)C)c(Br)ccc12 (centres undefined)	8.3%	-2.1%	22.2%[2.34 µM]	1.2%	-4.1%
CC(=O)c1cccc(NC(=O)CCn2nc(C)c(S(=O)(=O)N(C)C)c2C)c1	-1.7%	nt	-6.9%	nt	-0.8%
O=[N+]([O-])c1ccccc1NCCOc1ccccc1	?	3.7%	-19.8%	25.6%	?
Cc1ccc(-c2csc(NC(=O)CSC3=NCCS3)n2)cc1	?	12.6µM*	?	-39.8%	-10.7%
COc1cc(/C=N\NC(=O)C2COc3ccccc3O2)cc(OC)c1O (centres undefined)	?	-0.1%	-10.5%	-1.0%	5.6%
Cc1ccc(OCCN2CCN(C(=O)CCC(=O)Nc3nnc(C)s3)CC2)cc1	1.0%	-4.6%	-4.4%	?	-1.3%
Cc1ccc(-c2cc3c(N=O)c4ccccc4c-3n[nH]2)cc1	-15.0%	?	0.2%	10µM*	-2.1%
COC(=O)C(c1ccccc1Cl)N1CCc2sccc2C1 (centres undefined)	-10.9%	?	-4.8%	3.55µM*!	12.3%
Cc1ccnc(NC(=O)c2ccccc2NC(=O)c2ccc(Cl)cc2Cl)c1	nt	12.6µM*	nt	?	nt
Cc1ccc2c(NC(=S)NC(=O)c3ccccc3)cccc2n1	nt	?	nt	15.8µM*	nt
O=C(NCCCc1ccccc1)c1nn(-c2ccccc2F)nc1CO	-7.0%	nt	-12.4%	nt	6.7%
CCC(=O)N1CCN(c2nc3ccccc3s2)CC1	?	6.6%	-7.5%	?	-5.2%
Fc1ccc2nc(Nc3ccccc3)sc2c1	5.2%	-7.1%	?	-40.5%	13.3%
Cc1sc2nc3ccc(NCc4ccco4)nn3c(=O)c2c1C	?	-1.8%	-7.5%	8.7%	-7.7%
Cc1cccc(N2C(=O)CC(Cn3nc(C)cc3C)C2=O)c1 (centres undefined)	nt	2.8%	1.6%	-0.8%	3.9%
CC(=O)C1=C(C)NC(SCC(=O)c2ccc(Cl)cc2Cl)=C(C#N)C1c1ccco1 (centres undefined)	?	4.47µM*	?	?	5.7%
COC(=O)C1C2CC3c4[nH]c5cc(OC)ccc5c4CCN3CC2CC(OC(=O)c2cc(OC)c(OC)c(OC)c2)C1OC (centres undefined)	?	-29.9%	?	-22.9%	6.6%
CC(C)NC1=C(Cl)C(=O)c2ccccc2C1=O	25.1µM*	?	-28.0%	?	?
COc1ccc(-c2nc3ccccc3c(=O)n2N)cc1	-4.7%	3.4%	3.3%	17.2%	3.6%
CCN(CC)S(=O)(=O)c1ccc(NC(=O)C2c3ccccc3Oc3ccccc32)cc1	-6.9%	?	?	-4.6%	28.2µM*
O=c1c2cc3c(nc2[nH]c(=S)n1-c1ccccc1)CCCC3	-4.3%	?	-9.6%	2.51µM*	-3.8%
CCn1c(COc2ccccc2)nnc1SCC(=O)CC(=O)Nc1ccccc1OC	?	22.4µM*	-18.9%	?	0.4%
S=C(NCCc1ccccc1)NC1CC1	2.1%	?	7.5%	4.47µM*	8.4%
COCCCNc1ncnc2c1nnn2C	-5.5%	nt	-1.2%	nt	-6.5%
